Assay results: ChEMBL document CHEMBL3988442, “University of Dundee, Small-Polar-MMV Screening Library” (2021)

Target: T1, Aspartate--tRNA(Asp/Asn) ligase (Mycobacterium tuberculosis (strain ATCC 25618 / H37Rv)) (UniProt P9WFW3); note: in the data most compounds retested in dose-response had high values
T1 sequence (whole entry): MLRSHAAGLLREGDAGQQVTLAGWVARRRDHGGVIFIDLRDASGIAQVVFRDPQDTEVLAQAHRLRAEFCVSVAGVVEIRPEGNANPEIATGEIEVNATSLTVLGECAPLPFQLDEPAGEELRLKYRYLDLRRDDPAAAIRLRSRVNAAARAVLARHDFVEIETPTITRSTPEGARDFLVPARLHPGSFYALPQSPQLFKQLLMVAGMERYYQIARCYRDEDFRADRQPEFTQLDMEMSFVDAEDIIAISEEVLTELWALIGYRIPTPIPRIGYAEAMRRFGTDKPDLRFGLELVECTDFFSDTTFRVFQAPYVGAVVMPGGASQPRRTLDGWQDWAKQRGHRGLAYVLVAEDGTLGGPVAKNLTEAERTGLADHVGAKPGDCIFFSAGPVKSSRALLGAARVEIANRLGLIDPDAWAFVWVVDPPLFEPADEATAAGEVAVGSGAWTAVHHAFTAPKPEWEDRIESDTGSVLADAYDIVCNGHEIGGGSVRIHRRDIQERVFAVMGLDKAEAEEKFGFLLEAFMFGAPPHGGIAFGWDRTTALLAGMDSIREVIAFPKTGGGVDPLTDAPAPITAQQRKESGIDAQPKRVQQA
Experiment: Assay for Asp RNA synthetase-1 from Mycobacterium tuberculosis
Assay type: functional
Parameters: scale not given: direction of the effect not stated beside the values
Conditions: 30 µM

Going from `CCc1nccn1C1CCCN(C(=O)Cc2cn3ccccc3n2)C1` (stereo unspecified) to `O=C(c1ccn[nH]1)N1CCCC(n2cncn2)C1` (stereo unspecified), the Percent Effect falls from 0.0146% to -5.6%.

Going from `CC(Nc1cccc(CN2CCOC2=O)c1)C(=O)N1CCNC1=O` (stereo unspecified) to `CS(=O)(=O)N1CCN(C(=O)Cn2ccc3c(Cl)cccc32)CC1`, the Percent Effect rises from -0.922% to -0.673%.

Going from `OCCC1CN(C2CCC2)CCN1C1CCCC1` (stereo unspecified) to `Cc1nc(C)n(CC2CCCN(CCC(=O)N3CCCCC3)C2)n1` (stereo unspecified), the Percent Effect falls from -1.5% to -1.61%.

First: Cc1nc(-c2ccc(C(=O)O)cc2)cc(C2CCN(C(C)C)C2)n1 (stereo unspecified)
Second: Cc1noc2ncc(C(=O)NCC3CCN(C(C)C)C3)cc12 (stereo unspecified)
The Percent Effect of the first is higher: 2.34% for the first, 1.08% for the second.

Going from `CC(C)c1nn(C)c(N(C)C)c1CNCc1ccc2c(c1)OCO2` to `Cc1ccsc1CN(Cc1ccccn1)CC(C)C`, the Percent Effect falls from -1.77% to -2.01%.

First: OCCn1cc(CN2CCN(CCOCC(F)(F)F)CC2)cn1
Second: CCCN1CCC(NC(=O)NCCc2nc(CC)c(C)s2)CC1
The Percent Effect of the first is higher: -3.85% for the first, -5.93% for the second.

First: Cc1ccc(C(=O)N2CCC3(CC2)COC(COc2ccccn2)C3)o1 (stereo unspecified)
Second: OCC1CCCN1c1cc(NCCNc2ccccn2)ncn1 (stereo unspecified)
The Percent Effect of the first is lower: 4.9% for the first, 8.62% for the second.

First: CCCn1nc2c(cc1=O)CN(CCCS(N)(=O)=O)CC2
Second: CCCn1nc(C2CCNCC2)n(Cc2ccccc2)c1=O
The Percent Effect of the first is higher: 18.8% for the first, -5.32% for the second.

First: O=C1CCC2(CCCN(C(=O)c3cscn3)C2)CN1CCc1c[nH]cn1 (stereo unspecified)
Second: Cc1nc(CN2CCCC(N(C)Cc3cscn3)C2)no1 (stereo unspecified)
The Percent Effect of the first is lower: 3.83% for the first, 4.73% for the second.

Going from `CCSc1cc(C(=O)NCc2ccccc2O)ccn1` to `COc1cc(C)nc(N2CCN(C(=O)CN(C)C3CC3)CC2)n1`, the Percent Effect falls from 2.33% to 0.9%.

Target: Shiga toxin 2 (Escherichia coli O157:H7) (UniProt P09385+P09386)
Experiment: E. coli 0.157:H7 Shiga Toxin SOP - stx2 screening assay
Assay type: functional
Parameters: scale not given: direction of the effect not stated beside the values
Conditions: 30 µM

Compared with `CCOCCN1CCN(Cc2nnc(C3CC3)o2)CC1CC` (stereo unspecified), `CCc1ncc2c(n1)CN(Cc1nnc(C)o1)CC2` is lower in Percent Effect: -12.2% for the first, -16.2% for the second.

Going from `CCOc1ccnc(N2CCN(C(=O)c3cc(Cl)c[nH]3)CC2)n1` to `COc1cc(C)nc(N2CCN(C(=O)CCc3cscn3)CC2)n1`, the Percent Effect falls from 18.5% to -10.1%.

First: CCN(CC)c1ccc(C(=O)NCc2cccnc2-n2cncn2)cn1
Second: CCSc1cc(C(=O)NCc2ccccc2O)ccn1
The Percent Effect of the first is lower: -12.3% for the first, 11.7% for the second.

Going from `COCC1CN(S(C)(=O)=O)Cc2ncn(CC3CC3)c21` (stereo unspecified) to `Cc1nc(C)n(CC2CCCN(CCC(=O)N3CCCCC3)C2)n1` (stereo unspecified), the Percent Effect rises from -1.74% to 13.6%.

First: Cc1nc(CN2CCOC(Cn3cncn3)C2)nc2ccccc12 (stereo unspecified)
Second: COc1ccccc1OCCN1CCCC(c2cc(C(N)=O)[nH]n2)C1 (stereo unspecified)
The Percent Effect of the first is higher: 16.4% for the first, 5.34% for the second.

Compared with `Cc1nc(C2CCN(C(=O)c3cccnc3)CC2)c2sccn12`, `CCn1cnnc1C1CCN(C(=O)c2cnc(C3CC3)s2)CC1` is higher in Percent Effect: -14.1% for the first, -7.13% for the second.

Compared with `CNC(=O)C(C)(C)NC(=O)c1cc(OCC2CCC2)cc(C(=O)OC)c1`, `Cc1noc2ncc(C(=O)NCC3CCN(C(C)C)C3)cc12` (stereo unspecified) is higher in Percent Effect: 7.4% for the first, 17.2% for the second.

Compared with `Cc1csc(N2CCN(C(=O)CCC(=O)c3ccc(C)s3)CC2)n1`, `CCc1noc(C(C)N2CCN(c3ccc(C#N)cn3)CC2)n1` (stereo unspecified) is lower in Percent Effect: 8.56% for the first, -26.5% for the second.

First: Cc1cc2c(=O)n3c(nc2s1)CCN(Cc1cnn(C)c1C)CC3
Second: OCCn1cc(CN2CCN(CCOCC(F)(F)F)CC2)cn1
The Percent Effect of the first is lower: 8.81% for the first, 27.3% for the second.

Going from `CCN(C(=O)CCCOc1ccccc1F)c1ccncc1` to `Cc1ccc(CNC(c2ccccc2)c2nccn2C)cc1C` (stereo unspecified), the Percent Effect rises from 1.08% to 14.8%.

Going from `Cc1ccc(CNC(=O)Nc2nnc(C)s2)cn1` to `CCCN1CCC(NC(=O)NCCc2nc(CC)c(C)s2)CC1`, the Percent Effect rises from -6.66% to 19.2%.

First: Nc1cc(N2CCCC2c2cnccn2)ncn1 (stereo unspecified)
Second: OCC1CCCN1c1cc(NCCNc2ccccn2)ncn1 (stereo unspecified)
The Percent Effect of the first is higher: 0.702% for the first, -85.7% for the second.

Compared with `O=C1COc2ccc(C(=O)NS(=O)(=O)c3ccc(F)cc3F)cc2N1`, `CC(Nc1cccc(CN2CCOC2=O)c1)C(=O)N1CCNC1=O` (stereo unspecified) is lower in Percent Effect: 17.8% for the first, -28.6% for the second.

First: CNC(=O)N1CC[C@H]2N(C)CC[C@@]2(C(=O)Nc2ccccc2)CC1
Second: Cc1ccc(C(=O)N2CCC3(CC2)COC(COc2ccccn2)C3)o1 (stereo unspecified)
The Percent Effect of the first is higher: 15.9% for the first, 5.7% for the second.

Going from `CCc1nccn1C1CCCN(C(=O)Cc2cn3ccccc3n2)C1` (stereo unspecified) to `O=C(c1ccn[nH]1)N1CCCC(n2cncn2)C1` (stereo unspecified), the Percent Effect falls from -20.4% to -25%.

First: OCCC1CN(C2CCC2)CCN1C1CCCC1 (stereo unspecified)
Second: O=C1CCC2(CCCN(C(=O)c3cscn3)C2)CN1CCc1c[nH]cn1 (stereo unspecified)
The Percent Effect of the first is higher: 7.89% for the first, -12.3% for the second.

First: Cc1nc(-c2ccc(C(=O)O)cc2)cc(C2CCN(C(C)C)C2)n1 (stereo unspecified)
Second: CC(C)c1nn(C)c(N(C)C)c1CNCc1ccc2c(c1)OCO2
The Percent Effect of the first is lower: -5.82% for the first, 30.6% for the second.

Compared with `CCCn1nc2c(cc1=O)CN(CCCS(N)(=O)=O)CC2`, `Cc1ccsc1CN(Cc1ccccn1)CC(C)C` is lower in Percent Effect: 7.35% for the first, -3.58% for the second.
